An excerpt weighted towards active compounds, which were near 17% of everything screened.
TDP1 block: inhibitors of human tyrosyl-DNA phosphodiesterase TDP1; Potency, µM (doses to about 130 µM), without a hit: top-dose activity change, negative = inhibition, most hits filed as inhibitors; AID 485290; 350,000 compounds, 0.28% hits; Q9NUW8; recombinant TDP1, AlphaScreen DNA substrate cleavage; further: on the % scale 0 is the no-effect control and ±100 the full control effect; nearly all actives have a fitted effect of over 40% in size
Target sequence (Q9NUW8 whole entry, looked up): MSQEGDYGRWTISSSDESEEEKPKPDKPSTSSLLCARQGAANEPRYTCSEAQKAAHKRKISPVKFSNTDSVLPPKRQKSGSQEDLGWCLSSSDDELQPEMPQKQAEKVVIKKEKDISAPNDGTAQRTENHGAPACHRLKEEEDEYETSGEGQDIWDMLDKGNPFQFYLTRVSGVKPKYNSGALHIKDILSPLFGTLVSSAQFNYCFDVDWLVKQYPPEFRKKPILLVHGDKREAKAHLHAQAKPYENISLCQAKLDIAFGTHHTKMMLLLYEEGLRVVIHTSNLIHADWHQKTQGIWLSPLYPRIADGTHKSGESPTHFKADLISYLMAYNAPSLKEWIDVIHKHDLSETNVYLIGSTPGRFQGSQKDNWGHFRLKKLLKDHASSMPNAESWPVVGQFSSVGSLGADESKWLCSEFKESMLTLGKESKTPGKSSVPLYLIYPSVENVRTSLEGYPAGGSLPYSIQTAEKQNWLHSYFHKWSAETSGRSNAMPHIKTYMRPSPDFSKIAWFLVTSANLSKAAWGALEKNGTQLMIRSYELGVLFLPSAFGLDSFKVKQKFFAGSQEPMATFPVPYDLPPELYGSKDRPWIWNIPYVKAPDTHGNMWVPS
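Tdp1 1 nM final; 15 min RT w/ cpd; substrate 15 nM, 5 min; beads 10 ug/ml, 10 min; AlphaScreen read. Neg ctrl: no enzyme.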
TDP1 cell CPT: growth inhibition of DT40 Tdp1-/-;hTDP1 cells with camptothecin (screen for TDP1 inhibitors); Potency, µM (series often up to 46.2 µM), inactives show at the highest dose activity change, negative = growth inhibition, hits mostly inhibitors; AID 686979; 420,000 compounds, 12% hits; chicken DT40 Tdp1-/-;hTDP1 cells + 20 nM CPT, ATP luminescence, 48 h; further: on the % scale 0 is the no-effect control and ±100 the full control effect; nearly all actives have a fitted effect of over 55% in size
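Chicken DT40 Tdp1-/- cells complemented with human TDP1, 400 cells/well, exposed to compounds plus 20 nM camptothecin for at least 48 h at 37 C; viability read as ATP content by CellTiter-Glo luminescence.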
TDP1 cell noCPT: qHTS for Inhibitors of human tyrosyl-DNA phosphodiesterase 1 (TDP1): qHTS in cells in absence of CPT; 420,000 compounds, 15% hits; DT40 Tdp1-/- hTDP1 cells, no CPT, ATP luminescence, 48 h; Potency, µM (series often up to 46.2 µM), for inactives: at the highest dose activity change, negative = growth inhibition, actives largely listed as inhibitors; AID 686978, 2013; further: on the % scale 0 is the no-effect control and ±100 the full control effect; nearly all actives have a fitted effect of over 55% in size
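Stably hTDP1-transfected Tdp1-null chicken DT40 cells were treated with library compounds minus camptothecin and grown for at least 48 hr at 37 °C, after which cellular ATP was quantified by luminescence.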
ClpP mod: qHTS Assay for Activators of ClpP. ATP-dependent Clp protease proteolytic subunit (Bacillus subtilis (strain 168)), P80244. purified B. subtilis ClpP, FRET peptide cleavage, 20 min. Potency, µM (highest dose often 57.5 µM), for the others: top-dose activity change, negative = active. 340,000 compounds, 1.9% hits; active means well fitted falling curve with a large enough effect; inconclusive means small, poorly fitted or top-dose-only effect; inactive means no such curve, though single readings can be large or run the other way; further: the source files actives as falling curves though it sought activators and does not explain the sign; nearly all actives have a fitted effect of over 65% in size
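Buffer: 100 mM Tris/HCl pH8, 100 mM KCl, 0.05% low protease BSA, 2.5% glycerol, 0.01% Tween-20. ClpP 10 microg/mL final; 20 min RT; delta FRET normalized to ADEP and DMSO controls.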
Active calls of the source: *; ? = inconclusive; . = no result given; [ ] = dose if it differs, or a comment. Unless noted, the call rests on the fitted dose curve; in most records, active means well fitted curve in the direction sought with a large enough effect; inconclusive means small, poorly fitted or top-dose-only effect, or another doubt; inactive means no such curve, though single readings can be large; an effect the other way counts as inactive or inconclusive. Potency means the concentration at half of the fitted maximal effect.

SMILES | TDP1 block | TDP1 cell CPT | TDP1 cell noCPT | ClpP mod
CCN1CCN(c2cc(C)c3cc(NC(=O)/C=C/c4cccc(Cl)c4)ccc3n2)CC1 | 5.9% | 5.17µM* | -6.7% | -10.6%
CCOC(=O)N1CCC(NC(=O)c2cnn3c(C(F)(F)F)cc(-c4cccc(OC)c4)nc23)CC1 | 5.3% | 13µM* | 16.4µM* | -7.0%
CC(C)(C)c1ccc(C2Sc3ccccc3NC3=C2C(=O)c2ccccc23)cc1 (configuration not stated) | 4.8%[12.3 µM] | 16.4µM* | ? | -1.4%
O=C(N/N=C/c1ccc(Br)o1)/C(=C/c1ccc([N+](=O)[O-])cc1)NC(=O)c1ccccc1 | 3.1% | -28.7% | -26.5% | 0.9%
CCN1CCN(c2cc(C)c3cc(NC(=O)c4cccc(Cl)c4)ccc3n2)CC1 | 2.9% | 14.6µM* | 6.51µM* | -3.3%
CCC(CC)C(=O)Nc1ccc2nc(SCC(=O)N3CCc4ccccc43)sc2c1 | -1.6% | 4.61µM* | 5.17µM* | -0.7%
O=[N+]([O-])c1ccc2c(c1)C(=Nc1ccccc1)c1ccccc1-2 | . | 1.9% | -2.2% | .
Cc1cc(C)c2nc(NNC(=O)c3cc(=O)c4ccccc4o3)sc2c1 | . | 29.1µM* | ? | -1.3%
Cc1nc(-c2ccc(C)c(N3CCN(C(=O)Nc4cccc(Cl)c4C)CC3)c2)no1 | -6.6% | ? | 16.4µM* | -1.4%
COc1ccccc1NC(=O)CSC1=Nc2ccccc2C2=NC(CC(=O)NCCc3ccccc3)C(=O)N12 (configuration not stated) | -2.5% | ? | ? | -8.8%
CCN1C(=O)[C@H]2[C@@H](c3ccc(C)cc3)N3C(=O)N(c4ccc(C)cc4)C(=O)[C@@]3(Cc3ccc(Cl)cc3)[C@H]2C1=O | . | 18.4µM* | 20.6µM* | -0.5%
COc1ccc(C(c2nnnn2CCc2ccccc2)N2CCN(C3CCCC3)CC2)cc1OC (configuration not stated) | 1.0% | ? | -12.2% | -0.4%
COc1ccc([C@@H](NC(=O)OC(C)(C)C)C(=O)OC(C)(C)C)cc1 | -0.7% | ? | ? | -0.7%
CC(C)CC(=O)Nc1ccc2nc(SCC(=O)N3CCc4ccccc43)sc2c1 | 3.6% | 5.17µM* | 2.91µM* | -11.2%
COc1nn(CC(=O)N2N=C(C)CC2(O)C(F)(F)F)cc1[N+](=O)[O-] (configuration not stated) | -0.7% | -20.4% | -4.3% | 0.3%
Cc1noc(C)c1COc1ccccc1C(=O)Nc1ccc(C(N)=O)cc1 | 0.5% | 23.5% | 3.1% | -1.5%
CC(C)=CCN1CCN(Cc2cnc(-c3ccccc3)s2)CC1CCO (configuration not stated) | . | 25.9µM* | ? | 1.7%
Cc1nn(C(=O)c2ccc(Br)cc2)c(C)c1S(=O)(=O)N1CCOCC1 | 5.3% | -4.8% | -0.1% | -0.9%
COc1ccc(-c2ccc(C(C)=O)cc2)cc1C1C2C=CCC(C)C2C(=O)N1Cc1ccccc1 (configuration not stated) | 8.5% | . | . | .
COc1ccc(-n2cccc2/C=C2/NC(=O)N(c3cccc(Cl)c3)C2=O)cc1 | 5.4% | -10.7% | -29.2% | 25.1µM*
COc1ccccc1NC(=O)COc1ccc(C(=O)NC2CCCc3ccccc32)cc1OC (configuration not stated) | . | ? | 7.31µM* | .
COc1ccc(-c2[nH]ncc2/C=C(/C#N)C(=O)NC2CCCCC2)cc1 | -0.7% | ? | ? | -1.5%
CC1CCCC(NCC(O)COC(c2ccc(F)cc2)c2ccc(F)cc2)C1C (configuration not stated) | 1.2% | 5.17µM* | 2.59µM* | .
O=C(O)c1ccc(COc2ccccc2/C=C2/NC(=O)N(c3cccc(Cl)c3)C2=O)cc1 | 25.1µM* | -0.4% | -17.7% | ?
CCOc1ccc(NC(=O)C2CCN(S(=O)(=O)c3cccs3)CC2)cc1 | 8.6% | -16.2% | ? | ?
SMILES | TDP1 block | TDP1 cell CPT | TDP1 cell noCPT | ClpP mod
COc1ccc(Cn2ccnc2SCC(=O)Nc2nc3ccccc3s2)cc1 | 13.5% | ? | ? | -2.9%
CCOC(=O)N1CCN(C(=O)CN(Cc2ccc(Cl)cc2)S(=O)(=O)c2ccc(C)cc2)CC1 | -0.7% | 15.8µM* | ? | 0.6%
Cc1cc(=O)[nH]c2sc(C(=O)N3c4ccccc4CC3C)c(N)c12 (configuration not stated) | 0.4% | ? | -25.7% | 0.2%
O=C(Nc1ccccc1[N+](=O)[O-])C1(c2ccccc2)CCOCC1 | 7.4% | ? | 16.4µM* | 0.8%
O=c1[nH]c2ccc(NCc3ccc(-c4ccccc4F)o3)cc2[nH]1 | 6.8% | 23.1µM* | 18.4µM* | -21.9%
CSC(=NC#N)N1CCN(c2ccc([N+](=O)[O-])cc2)CC1 | 5.4% | ? | ? | .
COc1cccc(Nc2ncc3nc(-c4cn(C)c5ccccc45)c(=O)n(C[C@H]4CCCO4)c3n2)c1 | . | -3.8% | 13.5% | .
CCCCC[C@H](CC(=O)NO)C(=O)N[C@H](C(=O)N1CCC[C@H]1CO)C(C)C | 8.5%[56.1 µM] | . | . | .
CC1=Nc2cc(C(=O)NCCCOC(C)C)ccc2Sc2ccccc21 | 2.6% | 16.4µM* | 20.6µM* | .
COc1cc2c(cc1OC)C(COc1ccc(F)cc1)N(C(=O)c1cccc(F)c1)CC2 (configuration not stated) | 10.4% | 16.4µM* | ? | -2.5%
COc1ccc(OC)c(C2CC(=O)c3c([nH]c(C(=O)OCc4ccc(C)cc4)c3C)C2)c1 (configuration not stated) | 0.0%[12.3 µM] | 4.61µM* | 0.651µM* | -2.5%
COc1ccc(CCNC(=O)c2cc3c(=O)n4ccccc4nc3n(Cc3ccco3)c2=N)cc1OC | 1.8% | 20.6µM* | 13µM* | -7.7%
COc1cccc(-c2nn3c(-c4cc(C)[nH]n4)nnc3s2)c1 | 0.0% | 15.8µM* | 11.2µM* | -0.2%
C=CCN1C(C(=O)c2ccccc2)=C(OC(=O)COc2ccccc2)c2ccccc2S1(=O)=O | 8.1% | ? | ? | -2.1%
CC(C)(C)c1cc(C(F)(F)F)nc(SCCCNC(=O)c2ccco2)n1 | -2.2% | 23.1µM* | 20.6µM* | 1.1%
O=S(=O)(NCc1nc2cccnc2n1Cc1ccc(F)cc1)c1ccc(Cl)s1 | 5.5% | ? | ? | -2.4%
Cc1c(CC(=O)N[C@H](C(=O)O)C(C)C)c(=O)oc2cc3c(cc12)CCC(C)(C)O3 | . | ? | 23.1µM* | .
COc1cc2c(cc1OC)C(c1cc3cc(OC)c(OC)cc3[nH]c1=O)N(C(=O)C1CC1)CC2 (configuration not stated) | -1.2% | -27.3% | -17.9% | 28.2µM*
Cc1ccc(NC(=O)N2CCN(c3cc(-c4noc(C)n4)ccc3C)CC2)c(C)c1 | 6.6% | -4.6% | 1.1% | -1.2%
CCOc1ccc2[nH]c(=O)c(CN(CCO)C(=O)CC)cc2c1 | 7.1% | -5.6% | 2.0% | 28.2µM*
COc1cc(/C=N/Nc2nc3ccccc3[nH]2)cc(OC)c1O | 11.0% | 4.11µM* | 3.66µM* | -11.7%
CCNC(=S)N/N=C/c1cc(Br)cc(Br)c1OC | 4.9% | 5.17µM* | 6.51µM* | 0.4%
COc1ccccc1CNc1ncnc2onc(-c3ccc(Cl)cc3)c12 | 6.4% | ? | 20.6µM* | -21.1%
O=C(O)c1cc2c(s1)-c1ccccc1CC2 | 3.5% | -17.5% | -15.7% | 236.1%
O=C(NCC(c1cccnc1)N1CCN(Cc2ccccc2)CC1)C(=O)Nc1ccc(Cl)cc1 (configuration not stated) | 5.2% | 13µM* | 7.31µM* | 0.4%
Cc1ccc(OCc2ccc(C(=O)NN)o2)cc1C | 4.1% | 4.6% | -8.1% | -2.0%
O=C(O)CCN1C(=O)c2ccc(NC(=O)CSc3ccccc3)cc2C1=O | 0.6% | ? | ? | 1.1%

Bioassay records as filed in PubChem BioAssay.
